The list is not random: actives were taken first. Their share in the collection is about 2.8%.
S2 tox = viability counter-screen for ATXN expression inhibitors | S2 cells (HEK-293 line with an ATXN2-luciferase reporter) viability, CellTiter-Fluor protease fluorescence, 24 h | Potency, µM (highest dose often 56.7 µM), most hits filed as cytotoxic | 400,000 tested, 0.49% active | AID 651635; further: nearly all actives have a fitted effect of over 40% in size
ATXN2 expr inh = inhibitors of ATXN2 expression; 360,000 tested, 0.72% active; AID 1745845; Potency, µM (highest dose often 57 µM), without a hit: at the top dose activity change, negative = inhibition, most hits filed as inhibitors; HEK-293 ATXN2-luciferase reporter, luminescence, 24 h; further: on the % scale 0 is the no-effect control and ±100 the full control effect; nearly all actives have a fitted effect of over 55% in size
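qHTS (up to 57 uM final) was run with 24 h compound exposure of reporter cells at 37 °C. Each well was multiplexed: SteadyGlo luminescence measured ATXN2-luciferase expression after a fluorogenic Gly-Phe-AFC viability readout (25 uM final).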
HTT aggregate = mutant huntingtin aggregation inhibition | PC12 HttQ103-GFP aggregates, Acumen cytometry, 40 h | Potency, µM (doses to about 46.1 µM), for inactives: at the highest dose activity change, negative = inhibition, hits mostly inhibitors | 220,000 tested, 1.1% active | AID 1688; further: on the % scale 0 is the no-effect control and ±100 the full control effect; nearly all actives have a fitted effect of over 60% in size
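Ecdysone-promoter PC12 model expressing HTT exon 1 Q103 fused to GFP, induced by tebufenozide at 100 nM final. Compounds titrated; aggregates sized 1–25 µm scored on a 488 nm laser cytometer.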
TGFb inhibitor = TGF-b pathway inhibition | HepG2 CAGA-GFP TGF-b/SMAD3 reporter, GFP fluorescence, 18 h; TGF-beta stimulated, 500 pg/mL final | Potency, µM (top dose mostly 46.1 µM), inactives show at the top dose activity, negative = inhibition, hits mostly inhibitors | 410,000 tested, 1.2% active | AID 588855; further: on the % scale 0 is the no-effect control and ±100 the full control effect; nearly all actives have a fitted effect of over 65% in size
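GFP signal (ex488/em500-530) from TGF-beta-stimulated HEPG2 CAGA-GFP cells, 500 pg/mL final, 18 h at 37 degrees C in DMEM plus 1% FBS, normalized to unstimulated and DMSO-stimulated controls.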
HepG2 viability = HepG2 cytotoxicity, counter-screen for TGF-b inhibitors; HepG2 CAGA-GFP viability, ATP luminescence, 18 h; Potency, µM (top dose mostly 46.1 µM), inactives show at the highest dose activity change, negative = cytotoxicity, most hits filed as cytotoxic; 410,000 tested, 0.76% active
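CellTiter-Glo luminescence gave cytotoxicity after 18 hours at 37 degrees C. The cells were HepG2 CAGA-GFP in 1% FBS DMEM, stimulated with 500 pg/mL TGF-beta after compound addition. %Activity was normalised to no-cell wells (complete cell-killing) and DMSO (no toxicity), and curves were fitted and classified.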
HTT ATP protect = protects HTT-Q103 PC12 cells, measured by ATP; PC12 HTT-Q103 induced, cytoprotection, ATP luminescence, 40 h; Potency, µM (highest dose often 56.4 µM), without a hit: cytoprotection (ATP increase), usual class: activators; 230,000 tested, 0.14% active; AID 1471; further: % of control where 0% means no effect; nearly all actives have a fitted effect of over 45% in size
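Stable PC12 Q103-GFP cells in serum-supplemented, phenol red-free DMEM; induction by tebufenozide at 100 nM final; compound dose series; cell viability quantified luminescently from ATP.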
* hit, by the source's call; i = inactive; ? = inconclusive; . = no result shown; ! = repeats disagree; [ ] = another dose, or the depositor's remark. The call rests on the fitted dose curve; in most records, active means well fitted curve in the direction sought with a large enough effect; inconclusive means small, poorly fitted or top-dose-only effect, or another doubt; inactive means no such curve, though single readings can be large; an effect the other way counts as inactive or inconclusive. Potency means the concentration at half of the fitted maximal effect.

SMILES	S2 tox	ATXN2 expr inh	HTT aggregate	TGFb inhibitor	HepG2 viability	HTT ATP protect
COc1ccc(C(=O)c2ccc(Cl)cc2)c2ccccc12	i	-8%	-25%	-13%	-8%	-4%[10 µM]
COc1cccc(/C=N/Nc2snc(SC)c2C#N)c1O	i	-13%	11µM*	10µM*	-47%	.
C#CCOCCOCCOCCNc1nc(N2CCN(C(=O)CCCCCCCCCCNC(=O)[C@H]([C@@H](C)CC)n3cc(CCCCCN)nn3)CC2)nc(N2CCN(C(=O)CCCCCCCCCCNC(=O)[C@H](CO)n3cc(CCCCCN)nn3)CC2)n1	22µM*	?	.	?	14µM*	.
CCCCCn1c(NCc2ccccc2OC)nc2ccccc21	?	?	.	16µM*	-43%	.
Nc1cc2nc3ccccc3oc-2cc1=O	?	-15%	-28%[9.22 µM]	?	4.5µM*	-5%[10 µM]
CC(=O)c1ccc(Nc2cc(C)nc3nc(Cc4ccccc4)nn23)cc1	i	5%	.	?	-5%	.
Cc1ccc(C(=O)N2CCCC(N3CCN(c4cccc(C(F)(F)F)c4)CC3)C2)s1 (stereo not drawn)	?	.	.	11µM*	-45%	.
Cc1cc(C(=O)CCl)c(C)n1Cc1ccco1	25µM*	?	?	?	-26%	3%
COC1=CC(=O)c2c(ccc3ncnc(N)c23)C1=O	3.5µM*	2.8µM*	.	0.89µM*	1.4µM*	.
Nc1c(C(=O)c2ccccc2)sc(Nc2ccc(Cl)c(Cl)c2)c1C(=O)Nc1ccccc1	.	?	.	?	7.9µM*	.
CN(C)c1ccc(/C=C/c2nc3ccccc3o2)cc1	.	.	.	2%	-24%	.
O=C(NCC1Cc2cc(F)cc(-c3cnccn3)c2O1)c1cccc(Cl)c1 (stereo not drawn)	i	.	.	.	.	.
CCc1nc2cc(C(=O)N3CCCN(C=O)CC3)cc(NC(=O)c3ccccc3OC)c2n1C	i	.	.	.	.	.
COc1ccc2[nH]c(C)c(C(=O)CNc3nccs3)c2c1	.	.	.	8%	14%	.
Cc1c(Cl)sn(-c2ccc(Cl)cc2)c1=O	30µM*	8.9µM*	16%[9.22 µM]	?	-140%	-13%
Cc1ccc(Cl)cc1N1CCN(C(=O)c2cc(S(=O)(=O)N3CCC(C)CC3)cn2C)CC1	i	3%	.	7.1µM*	-19%	.
NC(=O)C1CCN(C2=C(Cl)C(=O)c3ccccc3C2=O)CC1	?	?	5%	?	7.1µM*	5%
CCOC(=O)c1cnc(-n2nc(C)cc2C)nc1NNc1nc(C)cc(C)n1	i	.	4%[9.22 µM]	-9%	-1%	18%[10 µM]
NC(=S)N/N=C\c1c2ccccc2cc2ccccc12	?	?	?	-12%	-53%	0%[10 µM]
CC12CC[C@@](C(=O)O)(C(=O)C1=O)C2(C)C	.	.	.	.	.	-23%
c1ccc2c(c1)ccn2-n1ccc2ccccc21	.	.	.	16µM*	-58%	.
O=C(Nc1ccncc1)c1ccccc1F	i	8%	?	-2%	-41%	-1%
O=c1[nH][nH]c(=S)c(=O)[nH]1	.	.	.	.	.	-9%[10 µM]
O=C(Nc1ccc(N2CCN(C(=O)c3ccco3)CC2)c(Cl)c1)c1cc2ccccc2o1	.	20µM*	?	1%	-13%	-114%
CC1=C(C(=O)O)N2C(=O)[C@@H](NC(=O)[C@H](N)C3=CCC=CC3)[C@H]2SC1	i	11%	.	.	.	.
SMILES	S2 tox	ATXN2 expr inh	HTT aggregate	TGFb inhibitor	HepG2 viability	HTT ATP protect
Cc1ccc(-n2cc(CN3CCC(CO)(Cc4ccccc4)CC3)cn2)cc1	.	.	-12%[9.22 µM]	.	.	-9%[10 µM]
COc1ccc(/C=N/Nc2cc(C)nc3c(C)cccc23)cc1	?	?	.	?	13µM*	.
CCCCC/C=C\C\C=C/C=C/C=C/[C@@H](SC[C@H](N)C(=O)O)[C@@H](O)CCCC(=O)O	.	.	.	.	.	0%
Cc1cc(C)c2c(=O)n3c(nc2c1)C(Cc1ccccc1)NC(=O)c1cccnc1-3 (stereo not drawn)	10µM*	-35%	.	?	-29%	.
COc1cccc(/C=N/NC(=O)Cn2nc(C)c([N+](=O)[O-])c2C)c1O	?	16µM*	2.8µM*	-6%	-33%	22%[10 µM]
Cc1ccc(CNC(=O)C(Cc2ccccc2)NS(=O)(=O)c2ccc(Br)s2)cc1 (stereo not drawn)	i	-2%	25µM*	?	-26%	.
COc1cccc(NC(=O)N2CCN(c3nc(-c4cccc(OC)c4)cs3)CC2)c1	14µM*	.	17%[9.22 µM]	?	-36%	13%[10 µM]
CCC(C)(C)n1nnnc1C(c1cccs1)N1CCc2ccccc21 (stereo not drawn)	i	?	?	13µM*	-31%	-14%
O=C(CCl)N(c1ccccc1)c1ccccc1	.	?	10µM*	?	11µM*	-187%
Nc1c(N=Nc2ccc(-c3ccc(N=Nc4cc(S(=O)(=O)O)c5ccccc5c4N)cc3)cc2)cc(S(=O)(=O)O)c2ccccc12	.	.	-22%	.	.	11%
COc1cc(CN2CCOc3ccc(C(O)c4cccnc4)cc3C2)cc(OC)c1 (stereo not drawn)	i	.	.	.	.	.
Cc1cc(C(C)(C)C)cc(S(=O)(=O)NCCc2ccncc2)c1C	i	.	.	-2%	-30%	.
O=S(=O)(NCCc1csc(-c2cccc(F)c2)n1)c1cc(F)ccc1F	i	-15%	.	?	-26%	.
COc1cc(CNc2nc(C)c(-c3ccn(CC4CCCN(C)C4)n3)s2)ccc1F (stereo not drawn)	i	.	.	.	.	.
COc1ccc(OCCn2c(C(C)Oc3ccccc3)nc3ccccc32)cc1 (stereo not drawn)	i	-21%	.	13µM*	-38%	.
CN1/C(=C\C(=O)COC(=O)Cn2nnc(-c3ccccc3)n2)C(C)(C)c2ccccc21	i	-35%	11µM*	3%	-39%	-8%
COc1cc(-c2noc(C)c2/C=C/c2ccc(C(=O)O)cc2)cc(OC)c1OC	i	-3%	.	-1%	1%	.
CCOC(=O)C1=CN(Cc2cccc(F)c2)S(=O)(=O)NC1c1ccc2ccccc2c1 (stereo not drawn)	i	-15%	.	13µM*	-11%	.
Clc1ccc(C2=Nn3c(nnc3-c3cc(-c4ccccc4)n[nH]3)SC2)cc1	.	?	-29%	?	16µM*	16%[10 µM]
O=C(NCC1CC1)c1ccc2nc(-c3ccoc3)c(-c3ccoc3)nc2c1	.	.	.	-2%	-15%	.
CCCOc1cccc(-c2cc(C(=O)N/N=C/c3ccccn3)c3ccccc3n2)c1	?	7.1µM*	.	?	-2%	.
COc1cccc(S(=O)(=O)Nc2ccc(C(=O)Nc3ccncc3)cc2)c1	i	-10%	-11%	?	-14%	4%[10 µM]
CCOc1cc(C=C(C(=O)OC)C(=O)OC)ccc1OCc1ccc([N+](=O)[O-])cc1	?	32µM*	2%	13µM*	-52%	-4%[10 µM]
O=C(N/N=C/c1ccc(O)cc1O)c1ccncc1	i	22µM*	.	14%	21%	.
Cc1ccc(N=C2C(=O)Nc3ccccc32)cc1	?	.	.	-1%	-3%	.
CCn1nc(C)cc1-c1nnc(Sc2ncc([N+](=O)[O-])s2)n1C	3.5µM*	.	.	2.8µM*	4µM*	.
